Reference: PubChem BioAssay (Tox21)
Results filed as inconclusive are left out. The source made the active and inactive calls. Unless noted, the call rests on the fitted dose curve; in most records, active means well fitted curve in the direction sought with a large enough effect in the repeat runs; inconclusive means weak or mixed curves; inactive means no such curve, though single readings can be large; an effect the other way counts as inactive or inconclusive.

Assays:
[1] = qHTS assay for small molecule agonists of the p53 signaling pathway (AID 651631; calls by dose curve; further: nearly all actives have a fitted effect of over 15% in size)
Procedure, shortened: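 Testing took place in human colorectal HCT-116 cells with stable p53RE-driven beta-lactamase. After 16 h of compound exposure at 37 °C, a FRET substrate was added and fluorescence recorded 2 h later.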

[2] = qHTS assay for small molecules that induce genotoxicity in human embryonic kidney cells expressing luciferase-tagged ATAD5 (AID 651632); further: nearly all actives have a fitted effect of over 15% in size
Procedure, shortened: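 Concentration-response screen for ATAD5 upregulation in HEK293T luciferase reporter cells; 16 hr treatment at 37C, then luminescence after 30 min with Amplite at room temperature.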

[3] = qHTS assay for small molecule agonists of the p53 signaling pathway - cell viability (AID 651633; calls by dose curve; further: series mostly up to about 83 µM; nearly all actives have a fitted effect of over 30% in size)
Procedure, shortened: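 p53RE-bla cells, seeded at 4,000 per well and rested 5 h at 37 C/5% CO2, received compounds in DMSO for 16 h at 37 C. CellTiter-Glo was then added, and luminescence was read after 30 min at room temperature to gauge cytotoxicity.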

[4] = qHTS assay for small molecules that induce genotoxicity in human embryonic kidney cells expressing luciferase-tagged ATAD5 - cell viability (AID 651634; calls by dose curve; further: nearly all actives have a fitted effect of over 25% in size)
Procedure, shortened: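 15.5 hr compound or vehicle exposure of HEK293T cells expressing luciferase-tagged ATAD5 at 37C; live-cell protease activity is read by fluorescence after 30 min of CellTiter-Fluor.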

[5] = qHTS assay to test for compound auto fluorescence at 590 nm (red) in HepG2 cells (AID 720674)
Procedure, shortened: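 Compound auto-fluorescence is scored relative to Rose Bengal sodium, measured at 540/590 nm in live HepG2 cultures after 1 hr compound contact (37 C, 5% CO2).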

[6] = qHTS assay to test for compound auto fluorescence at 535 nm (green) in HepG2 cells (AID 720675)
[7] = qHTS assay to test for compound auto fluorescence at 460 nm (blue) in HEK293 cells (AID 720678)
Procedure, shortened: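 Measured: blue fluorescence (Ex 405/Em 460 nm) of compound-treated HEK293 cells, incubated overnight at 37C with 5% CO2 and scaled to triamterene equivalents.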

[8] = qHTS assay to test for compound auto fluorescence at 590 nm (red) in HEK293 cells (AID 720679)
Procedure, shortened: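 Using HEK293 cells at 2,000 per well, the screen added 23 nL of each compound after cell attachment and incubated overnight (37C, 5% CO2). The plate reader then captured red-label fluorescence, Ex/Em 540/590nm.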

[9] = qHTS assay to test for compound auto fluorescence at 535 nm (green) in HEK293 cells (AID 720680)
[10] = qHTS assay to test for compound auto fluorescence at 460 nm (blue) in HEK293 cell free culture (AID 720681)
Procedure, shortened: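 Test compounds were pinned into cell-free culture medium (DMEM with 10% FBS) and fluorescence was read directly at Ex/Em 405/460 nm. Signals were expressed as fluorescence equivalents of triamterene, with DMSO vehicle as control.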

[11] = qHTS assay to test for compound auto fluorescence at 535 nm (green) in HEK293 cell free culture (AID 720682)
Procedure, shortened: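 DMEM + 10% FBS, cell-free; cpd or DMSO pinned in; Ex485/Em535 read; output as fluorescein-equivalent signal.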

[12] = qHTS assay to test for compound auto fluorescence at 590 nm (red) in HEK293 cell free culture (AID 720683)
Procedure, shortened: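 Tox21 10K library compounds were pinned into cell-free DMEM with 10% FBS and fluorescence was read at excitation 540 nm. Activity is expressed as Rose Bengal sodium equivalency.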

[13] = qHTS assay to test for compound auto fluorescence at 590 nm (red) in HepG2 cell free culture (AID 720684)
Procedure, shortened: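 Ex 540 / Em 590 nm read of compound in cell-free MEM (10% FBS). Rose Bengal sodium reference.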

[14] = qHTS assay to test for compound auto fluorescence at 460 nm (blue) in HepG2 cell free culture (AID 720685)
Procedure, shortened: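 Cell-free plates of MEM plus 10% FBS received 23 nL compound or DMSO vehicle; blue-channel (405/460 nm) intensity scored against triamterene as reference fluorophore.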

[15] = qHTS assay to test for compound auto fluorescence at 535 nm (green) in HepG2 cell free culture (AID 720686)
[16] = target: Glucocorticoid receptor (Homo sapiens) (UniProt P04150); assay: qHTS assay to identify small molecule antagonists of the glucocorticoid receptor (GR) signaling pathway (AID 720692; active means well fitted inhibition curve with a large enough effect in the signal ratio in the repeat runs, not every such curve was filed as active; the % refers to the signal ratio)
Procedure, shortened: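 Tox21 10K library screened in concentration-response for blockade of dexamethasone (5 nM final)-induced GRE-bla reporter activity in HeLa cells; 18 h treatment, fluorescence read.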

[17] = qHTS assay for small molecule disruptors of the mitochondrial membrane potential - cell viability (AID 720634; calls by dose curve;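 further: human HepG2 liver cancer cells; series mostly up to about 83 µM; nearly all actives have a fitted effect of over 20% in size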)
Procedure, shortened: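 In this qHTS format, HepG2 cells plated overnight were pinned with compound, incubated 1 hr, and assayed for ATP luminescence with CellTiter-Glo after m-MPI dye addition.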

[18] = qHTS assay to test for compound auto fluorescence at 460 nm (blue) in HepG2 cells (AID 720687)
Procedure, shortened: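 Cells (2,000/well in MEM with 10% FBS) attached overnight at 37 C, then were exposed to compound or DMSO for 1 hr at 37 C, 5% CO2. Fluorescence read at Ex/Em 405/460 nm, expressed as triamterene-equivalent signal.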

[19] = target: Glucocorticoid receptor (Homo sapiens) (UniProt P04150); assay: qHTS assay to identify small molecule agonists of the glucocorticoid receptor (GR) signaling pathway (AID 720691; active means well fitted activation curve with a large enough effect in the signal ratio in the repeat runs, not every such curve was filed as active; the % refers to the signal ratio)
Procedure, shortened: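 Measures GR pathway activation through a GRE-beta-lactamase reporter stably integrated in HeLa cells, with 18 h compound treatment at 37 C and fluorescence detection using a FRET substrate.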

[20] = qHTS assay for small molecule disruptors of the mitochondrial membrane potential (AID 720635); further: potency means the concentration at half of the fitted maximal effect
Procedure, shortened: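 HepG2 cells (2,000/well) attached overnight at 37C, then took compound for 1 hr at 37C, 5% CO2. Mito-MPS dye was added for 30 min; fluorescence was read at 490/535 nm (monomers) and 540/590 nm (aggregates).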
On the % scale 0 is the no-effect control and ±100 the full control effect.

Sequence of Glucocorticoid receptor (Homo sapiens) (P04150 whole entry, looked up): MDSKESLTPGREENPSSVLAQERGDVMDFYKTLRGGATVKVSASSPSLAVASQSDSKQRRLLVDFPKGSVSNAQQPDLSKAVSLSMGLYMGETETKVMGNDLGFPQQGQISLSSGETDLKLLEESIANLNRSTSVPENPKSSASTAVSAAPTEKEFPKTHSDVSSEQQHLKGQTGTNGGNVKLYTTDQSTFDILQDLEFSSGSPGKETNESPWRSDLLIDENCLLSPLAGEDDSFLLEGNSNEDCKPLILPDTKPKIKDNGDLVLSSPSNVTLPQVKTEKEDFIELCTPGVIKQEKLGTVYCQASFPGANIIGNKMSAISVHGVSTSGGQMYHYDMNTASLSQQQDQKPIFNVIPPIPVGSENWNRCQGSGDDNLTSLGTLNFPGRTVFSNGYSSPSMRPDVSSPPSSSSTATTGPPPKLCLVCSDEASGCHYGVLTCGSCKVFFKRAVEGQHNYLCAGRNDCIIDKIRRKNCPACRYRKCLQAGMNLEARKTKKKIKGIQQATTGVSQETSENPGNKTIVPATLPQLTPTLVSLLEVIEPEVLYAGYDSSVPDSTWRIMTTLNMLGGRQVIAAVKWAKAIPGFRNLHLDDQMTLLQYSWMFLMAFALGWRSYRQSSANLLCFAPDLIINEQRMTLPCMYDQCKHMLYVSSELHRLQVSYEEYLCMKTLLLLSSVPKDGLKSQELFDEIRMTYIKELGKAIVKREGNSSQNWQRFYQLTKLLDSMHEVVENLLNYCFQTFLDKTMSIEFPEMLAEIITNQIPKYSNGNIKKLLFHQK

CC(=O)OC1CCC(C(C)(C)C)CC1 (centres undefined)
inactive: Potency [1] | Potency [2] | outcome [3] | outcome [4] | outcome [5] | outcome [6] | outcome [7] | outcome [8] | outcome [9] | outcome [10] | outcome [11] | outcome [12] | outcome [13] | outcome [14] | outcome [15] | outcome [16]

c1coc(Cn2cccc2)c1
inactive: Potency [1] | Potency [2] | outcome [3] | outcome [4] | outcome [17] | outcome [6] | outcome [7] | outcome [8] | outcome [9] | outcome [10] | outcome [11] | outcome [12] | outcome [13] | outcome [14] | outcome [18] | Potency [19] | outcome [16]

C=CC(=O)OCC[N+](C)(C)C
inactive: Potency [1] | Potency [2] | outcome [3] | outcome [4] | outcome [5] | outcome [6] | outcome [7] | outcome [8] | outcome [9] | outcome [10] | outcome [11] | outcome [12] | outcome [13] | outcome [14] | outcome [15] | outcome [18]

Cc1cc(C)c(N)c(Cl)c1
inactive: Potency [1] | Potency [2] | outcome [3] | outcome [4] | outcome [17] | outcome [5] | outcome [6] | outcome [7] | outcome [8] | outcome [9] | outcome [11] | outcome [12] | outcome [13] | outcome [14] | outcome [18] | outcome [16]

O=C(c1ccccc1)c1cccc(O)c1
inactive: Potency [1] | Potency [2] | outcome [3] | outcome [4] | outcome [5] | outcome [6] | outcome [7] | outcome [8] | outcome [9] | outcome [10] | outcome [11] | outcome [12] | outcome [13] | outcome [14] | outcome [15] | outcome [18]
active: Potency [20] 27.7 µM

COC(=O)/C=C(\C)CCC=C(C)C
inactive: Potency [1] | Potency [2] | outcome [3] | outcome [4] | Potency [20] | outcome [5] | outcome [6] | outcome [7] | outcome [8] | outcome [9] | outcome [10] | outcome [11] | outcome [12] | outcome [13] | outcome [14] | outcome [15] | outcome [18]

O=C1c2ccccc2C(=O)N1CO
inactive: Potency [1] | Potency [2] | outcome [3] | outcome [4] | outcome [17] | outcome [6] | outcome [7] | outcome [8] | outcome [9] | outcome [11] | outcome [12] | outcome [13] | outcome [14] | outcome [15] | outcome [18] | outcome [16]

Cc1ccccc1C#N
inactive: Potency [1] | Potency [2] | outcome [3] | outcome [4] | outcome [17] | outcome [6] | outcome [7] | outcome [8] | outcome [10] | outcome [11] | outcome [12] | outcome [13] | outcome [14] | outcome [18]

C=C(C)C(=O)OCCCC
inactive: Potency [1] | Potency [2] | outcome [3] | outcome [4] | outcome [5] | outcome [6] | outcome [7] | outcome [8] | outcome [9] | outcome [10] | outcome [11] | outcome [12] | outcome [13] | outcome [14] | outcome [18]

CCCCCCCCCCCCCC(=O)OCC
inactive: Potency [1] | Potency [2] | outcome [3] | outcome [4] | Potency [20] | outcome [5] | outcome [6] | outcome [7] | outcome [8] | outcome [9] | outcome [10] | outcome [11] | outcome [12] | outcome [13] | outcome [14] | outcome [15] | Potency [19]

CN1CCN(C(=O)C2CCCCC2)CC1
inactive: Potency [1] | Potency [2] | outcome [3] | outcome [4] | outcome [17] | outcome [6] | outcome [7] | outcome [8] | outcome [9] | outcome [10] | outcome [11] | outcome [12] | outcome [13] | outcome [14] | outcome [18] | outcome [16]

C=C(C)C(=O)OCCOC1CC2CC1C1C=CCC21 (centres undefined)
inactive: Potency [1] | Potency [2] | outcome [3] | outcome [4] | outcome [17] | outcome [5] | outcome [6] | outcome [7] | outcome [8] | outcome [11] | outcome [12] | outcome [13] | outcome [14] | outcome [15]

CN(C)CCCN(C)C
inactive: activation [1] 3.19% [at 8.3 µM] | activation [2] -0.426% [at 8.08 µM] | activity change, negative = cytotoxicity [3] 10.5% [at 8.08 µM] | activity, negative = cytotoxicity [4] 29.6% [at 8.08 µM] | activity change, negative = cytotoxicity [17] 7.6% [at 8.08 µM] | fluorescence, relative to Rose Bengal [5] -1.07% [at 3.72 µM] | fluorescence, % of fluorescein control [6] -0.223% [at 3.72 µM] | fluorescence, % of triamterene [7] -0.32% [at 3.72 µM] | fluorescence, % of fluorescent control [8] -0.954% [at 3.72 µM] | activity change [11] -0.2% [at 3.72 µM] | fluorescence, % of fluorescent control [12] -0.816% [at 3.72 µM] | fluorescence, % of Rose Bengal [13] -0.0354% [at 3.72 µM] | fluorescence, % of fluorescent control [14] -0.358% [at 3.72 µM] | fluorescence, % of fluorescein control [15] -0.197% [at 3.72 µM] | fluorescence, % of fluorescent control [18] -0.76% [at 3.72 µM] | activation [19] -0.0659% [at 6.9 µM] | activity change, negative = inhibition [16] 10.4% [at 7.04 µM]

CCOC(=O)COc1ccc2c(C)c(CCN(CC)CC)c(=O)oc2c1Cl
inactive: Potency [1] | Potency [2] | outcome [3] | outcome [4] | outcome [17] | outcome [5] | outcome [6] | outcome [7] | outcome [8] | outcome [10] | outcome [11] | outcome [12] | outcome [13] | outcome [14] | outcome [15]

CCCc1ccc(O)c(OC)c1
inactive: Potency [1] | Potency [2] | outcome [3] | outcome [4] | outcome [17] | outcome [5] | outcome [6] | outcome [7] | outcome [8] | outcome [9] | outcome [11] | outcome [12] | outcome [13] | outcome [14] | outcome [18] | outcome [16]
